# Laboratory results: PubChem BioAssay AID1159580 (chemical genetic matrix, 2015)
# “And” between values parts separate entries of the source, which are not always exact repeats. Equal values may be shown once. Among all 5,500 compounds or so, about 2,000 (36%) were called active. Another 18% or so got no clear call; they are omitted. The list shows a part of the results. A number with no mark means an inactive call. Cut-off read from the data, not from the text of the source: active = normalized growth mostly below about 0.91 (no sharp cut-off); inconclusive = no clear call, values can overlap the other calls; inactive = mostly above about 0.92.
# Test: chemical genetic growth profiling, strain panel (AID 1159580);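 note: tested at 20 µM; growth read once vehicle control cultures reached saturation at 30 °C; 1 = growth at the plate median or of vehicle wells; lower values mean less growth of the strain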
# Conditions: S. cerevisiae deletion strains, growth OD
smiles,measurement,setting,value
CCC(C)C(=O)O[C@@H]1C[C@@]2(C)[C@H](c3ccoc3)OC(=O)CC23OC2(C)O[C@]14[C@]1(C)[C@@H](CC(=O)OC)C5(C)CC1(O)[C@](O)(C5OC(=O)C1(C)OC1C)[C@@H](OC(C)=O)[C@]34O2 (some centres undefined),normalized growth,"locus YAL013W, strain DEP1, active compounds read low",1.02
same,normalized growth,"locus YAL021C, strain ccr4, active compounds read low",0.996
same,normalized growth,"locus YAL026C, strain drs2, active compounds read low",0.988
same,normalized growth,"locus YAL030W, strain snc1, active compounds read low",0.991
same,normalized growth,"locus YBL061C, strain skt5, active compounds read low",1
same,normalized growth,"locus YBR009C, strain hhf1, active compounds read low",1.01
same,normalized growth,"locus YBR021W, strain FUR4, active compounds read low",1.03
same,normalized growth,"locus YBR023C, strain chs3, active compounds read low",1.01
same,normalized growth,"locus YBR171W, strain sec66, active compounds read low",0.978
same,normalized growth,"locus YBR229C, strain ROT2, active compounds read low",1.01
same,normalized growth,"locus YBR231C, strain swc5, active compounds read low",0.995
same,normalized growth,"locus YBR279W, strain paf1, active compounds read low",1
same,normalized growth,"locus YCL011C, strain gbp2, active compounds read low",0.983
same,normalized growth,"locus YCL016C, strain dcc1, active compounds read low",1.01
same,normalized growth,"locus YCL029C, strain bik1, active compounds read low",1.02
same,normalized growth,"locus YCL061C, strain MRC1, active compounds read low",1.01
same,normalized growth,"locus YCL069W, strain vba3, active compounds read low",0.98
same,normalized growth,"locus YCR088W, strain abp1, active compounds read low",0.995
same,normalized growth,"locus YDL005C, strain med2, active compounds read low",0.978
same,normalized growth,"locus YDL035C, strain GPR1, active compounds read low",0.963
same,normalized growth,"locus YDL040C, strain nat1, active compounds read low",0.982
same,normalized growth,"locus YDL074C, strain BRE1, active compounds read low",0.994
same,normalized growth,"locus YDL101C, strain DUN1, active compounds read low",1.02
same,normalized growth,"locus YDL185W, strain tfp1, active compounds read low",1.02
same,normalized growth,"locus YDL192W, strain arf1, active compounds read low",0.995
same,normalized growth,"locus YDR001C, strain nth1, active compounds read low",0.997
same,normalized growth,"locus YDR069C, strain doa4, active compounds read low",1.01
same,normalized growth,"locus YDR101C, strain arx1, active compounds read low",1.02
same,normalized growth,"locus YDR137W, strain rgp1, active compounds read low",0.726 (active)
same,normalized growth,"locus YDR159W, strain sac3, active compounds read low",1.02
same,normalized growth,"locus YDR162C, strain NBP2, active compounds read low",0.979
same,normalized growth,"locus YDR195W, strain ref2",0.969
same,normalized growth,"locus YDR297W, strain sur2, active compounds read low",0.995
same,normalized growth,"locus YDR318W, strain mcm21, active compounds read low",1.02
same,normalized growth,"locus YDR334W, strain swr1, active compounds read low",0.983
same,normalized growth,"locus YDR335W, strain msn5, active compounds read low",0.992
same,normalized growth,"locus YDR388W, active compounds read low",1.02
same,normalized growth,"locus YDR392W, strain spt3, active compounds read low",0.918
same,normalized growth,"locus YDR502C, strain sam2, active compounds read low",1.03
same,normalized growth,"locus YEL003W, strain gim4, active compounds read low",0.993
same,normalized growth,"locus YEL037C, strain rad23, active compounds read low",0.995
same,normalized growth,"locus YEL061C, strain CIN8 (second series), active compounds read low",0.988
same,normalized growth,"locus YEL061C, strain CIN8, active compounds read low",1
same,normalized growth,"locus YER015W, strain faa2, active compounds read low",1
same,normalized growth,"locus YER016W, strain bim1, active compounds read low",0.995
same,normalized growth,"locus YER110C, active compounds read low",1.02
same,normalized growth,"locus YER111C, strain swi4, active compounds read low",0.976
same,normalized growth,"locus YER155C, strain BEM2 (second series), active compounds read low",1
same,normalized growth,"locus YER155C, strain BEM2, active compounds read low",1.01
same,normalized growth,"locus YER167W, strain BCK2, active compounds read low",1
same,normalized growth,"locus YFR010W, strain ubp6, active compounds read low",0.985
same,normalized growth,"locus YGL078C, strain dbp3, active compounds read low",1.05
same,normalized growth,"locus YGL086W, strain mad1, active compounds read low",1.01
same,normalized growth,"locus YGL167C, strain pmr1, active compounds read low",0.995
same,normalized growth,"locus YGL173C, strain kem1, active compounds read low",0.993
same,normalized growth,"locus YGL227W, strain vid30, active compounds read low",0.994
same,normalized growth,"locus YGL240W, strain doc1, active compounds read low",0.977
same,normalized growth,"locus YGL248W, strain PDE1, active compounds read low",1.01
same,normalized growth,"locus YGL253W, strain hxk2, active compounds read low",0.952
same,normalized growth,"locus YGR078C, strain PAC10, active compounds read low",1.02
same,normalized growth,"locus YGR135W, strain pre9, active compounds read low",1.04
same,normalized growth,"locus YGR229C, strain SMI1, active compounds read low",1.03
same,normalized growth,"locus YGR252W, strain gcn5, active compounds read low",1.04
same,normalized growth,"locus YHR013C, strain ard1, active compounds read low",0.984
same,normalized growth,"locus YHR027C, strain rpn1, active compounds read low",0.996
same,normalized growth,"locus YHR030C, strain SLT2, active compounds read low",1.02 and 0.954
same,normalized growth,"locus YHR079C, strain IRE1 (second series), active compounds read low",1.02
same,normalized growth,"locus YHR079C, strain IRE1, active compounds read low",0.962
same,normalized growth,"locus YHR094C, strain hxt1, active compounds read low",1.02
same,normalized growth,"locus YHR129C, strain ARP1, active compounds read low",1
same,normalized growth,"locus YHR142W, strain chs7, active compounds read low",0.984
same,normalized growth,"locus YHR200W, strain rpn10, active compounds read low",1.02
same,normalized growth,"locus YIL066C, strain RNR3, active compounds read low",0.999
same,normalized growth,"locus YIL073C, strain SPO22, active compounds read low",1.04
same,normalized growth,"locus YIL125W, strain kgd1, active compounds read low",1.02
same,normalized growth,"locus YIR030C, strain dcg1, active compounds read low",1.02
same,normalized growth,"locus YJL092W, strain hpr5, active compounds read low",0.986
same,normalized growth,"locus YJL095W, strain BCK1 (second series), active compounds read low",1
same,normalized growth,"locus YJL095W, strain BCK1, active compounds read low",1.01 and 0.948
same,normalized growth,"locus YJL115W, strain asf1, active compounds read low",1
same,normalized growth,"locus YJL129C, strain trk1, active compounds read low",0.983
same,normalized growth,"locus YJL134W, strain LCB3, active compounds read low",1.01
same,normalized growth,"locus YJL154C, strain vps35, active compounds read low",0.993
same,normalized growth,"locus YJL164C, strain tpk1, active compounds read low",1.01
same,normalized growth,"locus YJL166W, strain qcr8, active compounds read low",0.987
same,normalized growth,"locus YJL168C, strain set2, active compounds read low",1.02
same,normalized growth,"locus YJL187C, strain SWE1 (second series), active compounds read low",1.02
same,normalized growth,"locus YJL187C, strain SWE1, active compounds read low",1
same,normalized growth,"locus YJR066W, strain TOR1, active compounds read low",0.912
same,normalized growth,"locus YJR075W, strain HOC1, active compounds read low",1.02
same,normalized growth,"locus YKL009W, strain mrt4, active compounds read low",0.989
same,normalized growth,"locus YKL068W, active compounds read low",1
same,normalized growth,"locus YKL085W, strain MDH1 (second series), active compounds read low",1
same,normalized growth,"locus YKL085W, strain MDH1, active compounds read low",1
same,normalized growth,"locus YKL160W, strain elf1, active compounds read low",1.02
same,normalized growth,"locus YKR001C, strain vps1, active compounds read low",1.01
same,normalized growth,"locus YKR026C, strain gcn3, active compounds read low",1
same,normalized growth,"locus YKR091W, strain srl3, active compounds read low",0.996
same,normalized growth,"locus YLL001W, strain dnm1, active compounds read low",1.01
same,normalized growth,"locus YLL026W, active compounds read low",1
same,normalized growth,"locus YLL041C, strain sdh2, active compounds read low",0.987
same,normalized growth,"locus YLR027C, strain aat2, active compounds read low",1.01
same,normalized growth,"locus YLR039C, strain RIC1, active compounds read low",0.683
same,normalized growth,"locus YLR058C, strain SHM2, active compounds read low",1
same,normalized growth,"locus YLR102C, strain apc9, active compounds read low",1.03
same,normalized growth,"locus YLR113W, strain HOG1, active compounds read low",1
same,normalized growth,"locus YLR221C, strain rsa3, active compounds read low",0.978
same,normalized growth,"locus YLR258W, strain gsy2, active compounds read low",0.988
same,normalized growth,"locus YLR262C, strain YPT6 (second series), active compounds read low",0.711 (active)
same,normalized growth,"locus YLR262C, strain YPT6, active compounds read low",0.602 (active)
same,normalized growth,"locus YLR268W, strain sec22, active compounds read low",0.995
same,normalized growth,"locus YLR320W, strain mms22, active compounds read low",0.979
same,normalized growth,"locus YLR330W, strain CHS5, active compounds read low",1.02
same,normalized growth,"locus YLR342W, strain FKS1 (second series), active compounds read low",0.981
same,normalized growth,"locus YLR342W, strain FKS1, active compounds read low",0.977
same,normalized growth,"locus YLR357W, strain rsc2, active compounds read low",1.01
same,normalized growth,"locus YLR370C, strain arc18, active compounds read low",0.971
same,normalized growth,"locus YLR371W, strain rom2, active compounds read low",1.01
same,normalized growth,"locus YLR384C, strain iki3, active compounds read low",1.01
same,normalized growth,"locus YLR418C, strain cdc73, active compounds read low",1.01
same,normalized growth,"locus YML016C, strain PPZ1, active compounds read low",1
same,normalized growth,"locus YML032C, strain rad52, active compounds read low",1.01
same,normalized growth,"locus YML120C, strain ndi1, active compounds read low",0.992
same,normalized growth,"locus YML124C, strain tub3, active compounds read low",1.01
same,normalized growth,"locus YMR058W, strain fet3, active compounds read low",1.01
same,normalized growth,"locus YMR078C, strain ctf18, active compounds read low",1.02
same,normalized growth,"locus YMR125W, strain sto1, active compounds read low",0.991
same,normalized growth,"locus YMR129W, active compounds read low",0.999
same,normalized growth,"locus YMR205C, strain PFK2, active compounds read low",1.01
same,normalized growth,"locus YMR223W, strain ubp8, active compounds read low",1.02
same,normalized growth,"locus YMR231W, strain pep5, active compounds read low",0.945
same,normalized growth,"locus YMR307W, strain GAS1, active compounds read low",0.925
same,normalized growth,"locus YNL067W, strain RPL9B, active compounds read low",1.03
same,normalized growth,"locus YNL071W, strain lat1, active compounds read low",0.994
same,normalized growth,"locus YNL183C, strain NPR1, active compounds read low",0.928
same,normalized growth,"locus YNL209W, strain ssb2, active compounds read low",0.995
same,normalized growth,"locus YNL233W, strain BNI4, active compounds read low",1.03
same,normalized growth,"locus YNL248C, strain rpa49, active compounds read low",0.975
same,normalized growth,"locus YNL250W, strain rad50, active compounds read low",1.05
same,normalized growth,"locus YNL271C, strain bni1, active compounds read low",1.02
same,normalized growth,"locus YNL298W, strain CLA4, active compounds read low",1.02
same,normalized growth,"locus YNL307C, strain MCK1, active compounds read low",1.03
same,normalized growth,"locus YNL322C, strain KRE1 (second series), active compounds read low",0.984
same,normalized growth,"locus YNL322C, strain KRE1, active compounds read low",1.02
same,normalized growth,"locus YNR049C, strain mso1, active compounds read low",0.999
same,normalized growth,"locus YNR052C, strain pop2, active compounds read low",1.03
same,normalized growth,"locus YOL012C, strain htz1",0.597
same,normalized growth,"locus YOL147C, strain pex11, active compounds read low",1.02
same,normalized growth,"locus YOR001W, strain rrp6, active compounds read low",0.941
same,normalized growth,"locus YOR061W, strain CKA2, active compounds read low",1
same,normalized growth,"locus YOR069W, strain VPS5, active compounds read low",1.01
same,normalized growth,"locus YOR070C, strain gyp1, active compounds read low",0.994
same,normalized growth,"locus YOR080W, strain dia2, active compounds read low",0.985
same,normalized growth,"locus YOR083W, strain WHI5, active compounds read low",1.03
same,normalized growth,"locus YOR106W, strain vam3, active compounds read low",1.02
same,normalized growth,"locus YOR136W, strain idh2, active compounds read low",0.999
same,normalized growth,"locus YOR144C, strain elg1, active compounds read low",1.02
same,normalized growth,"locus YOR184W, strain ser1, active compounds read low",0.996
same,normalized growth,"locus YOR231W, strain MKK1, active compounds read low",0.978
same,normalized growth,"locus YOR265W, strain rbl2, active compounds read low",0.994
same,normalized growth,"locus YOR270C, strain vph1, active compounds read low",0.779
same,normalized growth,"locus YOR290C, strain snf2, active compounds read low",1
same,normalized growth,"locus YOR316C, strain cot1, active compounds read low",1.02
same,normalized growth,"locus YPL051W, strain arl3, active compounds read low",1.01
same,normalized growth,"locus YPL078C, strain atp4, active compounds read low",1.01
same,normalized growth,"locus YPL106C, strain sse1, active compounds read low",1.02
same,normalized growth,"locus YPL240C, strain hsp82, active compounds read low",0.989
same,normalized growth,"locus YPL241C, strain CIN2, active compounds read low",1.01
same,normalized growth,"locus YPL256C, strain CLN2, active compounds read low",0.965
same,normalized growth,"locus YPR119W, strain clb2, active compounds read low",1.01
same,normalized growth,"locus YPR141C, strain kar3, active compounds read low",1.03
same,normalized growth,"locus YPR163C, strain tif3, active compounds read low",1.02
same,normalized growth,"locus YPR167C, strain met16, active compounds read low",1.02
same,normalized growth,"strain wtn01, active compounds read low",1
